Drawing on the supplement of paper PMC7411054, this text covers phenotypically active for 36 molecules.

Counter-ions that a name gives are not always drawn. Values without a mark were called inactive.

The assay deals with WPMY1-TUBA1B-RELA. The assay is described as follows: phenotypically active (imaging signature differs from DMSO and reproducible) at any of 0.3-9 uM (binary (1 = active, 0 = inactive)); higher = active. Conditions: treatment time: 24 h. The procedure, abridged: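 Two criteria together defined phenotypic activity: deviation and reproducibility. Deviation meant ≥3 of 4 wells beyond the 95th percentile of Euclidean distances in solvent control wells, and reproducibility meant a median replicate Pearson correlation above the 95th percentile of non-replicates. Wells had been treated for 24 h at 0.3, 1, 3 or 9 µM in fifteen gene-edited A549, HepG2 and WPMY1 reporter lines before live imaging.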
Take `N[C@@H]1C[C@H]1c1ccccc1` [Tranylcypromine hydrochloride]: the phenotypically active was 0. To `C/C=C1\CN2CC[C@]34c5cc(OC)ccc5N5C(=O)C(O)OC[C@@H]([C@H]53)[C@H]1C[C@H]24` (stereo partly specified) [10-Methoxy-o-demethyltsilanine] belongs 0; to `Fc1ccccc1C1=NCC(=S)N(CC(F)(F)F)c2ccc(Cl)cc21` [quazepam], 0. The value for `COc1c2c(cc3c1OCO3)CC[N+](C)=C2` [Cotarnine chloride] was 0; that for `N[C@H]1C[C@@H]1c1ccccc1` [tranylcypromine] was 0; that for `O=c1ccc2ccc3occc3c2o1` [Angelicin] was 0. Regarding `C[C@]12COC(=O)C[C@@H]1CC[C@@H]1[C@@H]2CC[C@@]2(C)[C@H]1CC[C@]2(C)O` [oxandrolone], the phenotypically active was 0. To `CC(C)C[C@H](CN)CC(=O)O` [pregabalin] belongs 0; to `NC(=S)N/N=C/c1coc2ccccc2c1=O`, 0. To `O[C@H]1[C@H](O)[C@@H](O)CN2CC[C@H](O)[C@H]12` [Castanospermine] belongs 0; to `Cc1ccc(-c2nc3ccc(C)cn3c2CC(=O)N(C)C)cc1` [zolpidem], 0; to `CN1C(CC(O)c2ccccc2)CCCC1CC(O)c1ccccc1` (stereo unspecified) [Lobelanidine hydrochloride], 0. As to `CNC(=O)Oc1ccc2c(c1)[C@]1(C)CCN(C)O[C@@H]1N2C` [Geneserine], the phenotypically active is 0. Take `COc1ccc(C(=O)OC2C[C@H]3CC[C@H](C2)N3C)cc1OC` (stereo partly specified) [Convolamine hydrochloride]: the phenotypically active is 0.

Consider `CC(C)[N+](C)(CCC(C(N)=O)(c1ccccc1)c1ccccc1)C(C)C` [isopropamide-iodide], for which the phenotypically active is 0. For the molecule `CC(C)N(CCC(C(N)=O)(c1ccccc1)c1ccccn1)C(C)C` (stereo unspecified) [disopyramide], the phenotypically active is 0. On to `O=C1C[C@@H]2OCC=C3C[N+]4([O-])CC[C@]56c7ccccc7N1[C@H]5[C@H]2[C@H]3C[C@@H]64` (stereo partly specified) [Genostrychnine base], for which the phenotypically active is 0. To `C[C@@H]1CN([C@H]2CC[C@](C#N)(c3ccc(F)cc3)CC2)CC[C@]1(C(=O)O)c1ccccc1` [levocabastine] belongs 0; to `Cc1ccc(C[N+](C)(C)C)o1` [5-Methylfurmethiodide], 0. The value for `COc1cc2c3cc1Oc1cc(ccc1O)C[C@@H]1c4c(cc(OC)c(O)c4Oc4cccc(c4)C[C@@H]3N(C)CC2)CC[N+]1(C)C` [Tubocurarine chloride pentahydrate (+)] was 0.

Take `CCCC(C)C1(CC)C(=O)N=C(S)NC1=O` (stereo unspecified) [thiopental]: the phenotypically active was 0. The value for `C=C1[C@H]2C[C@@]3([C@@H]1O)[C@@H](C[C@@H]2O)[C@]12[C@@H]4C[C@H]3[C@H]1N(CC)C[C@]4(C)CC[C@@H]2O` [Napelline] was 0; that for `CO[C@H](C)[C@](O)(C(=O)OCC1=CCN2CC[C@H](O)[C@@H]12)C(C)C` [Heliotrine] was 0; that for `C/C=C1\C[C@@H](C)[C@](O)(CO)C(=O)OCC2=CCN3CC[C@@H](OC1=O)[C@@H]23` [Retrorsine] was 0. The value for `CN(C)NC(=O)CCC(=O)O` [Daminozide] was 0.

Consider `CN1[C@@H]2CC(=O)C[C@H]1[C@H](O)C2` [6-Hydroxytropinone], for which the phenotypically active is 0. Consider `COc1ccc2c3c1O[C@H]1C(=O)CC[C@H]4[C@@H](C2)N(C)CC[C@]314` [hydrocodone], for which the phenotypically active is 0. To `CCN(C(C)=O)c1cccc(-c2ccnc3c(C#N)cnn23)c1` [zaleplon] belongs 0; to `C[N+]1([O-])[C@@H]2C[C@@H](OC(=O)[C@H](CO)c3ccccc3)C[C@H]1[C@@H]1O[C@@H]12` (stereo partly specified) [Genoscopolamine HBr], 0; to `NCC1(CC(=O)O)CCCCC1` [gabapentin], 0. To `CN1CCc2cc3c(cc2[C@H]1[C@@H]1OC(=O)c2c1ccc1c2OCO1)OCO3` [bicuculine] belongs 0; to `c1cncc(C2CC3CCN2CC3)c1` (stereo unspecified) [RJR 2429 dihydrochloride], 0; to `CC1=CC(=O)C2=C(C)C[C@H](O)[C@@H]3[C@H](OC(=O)[C@H]3C)[C@@H]12` [Austricine hydrate], 0. With `C=C(C)[C@H]1CN[C@H](C(=O)O)[C@H]1CC(=O)O` [Kainic acid], the phenotypically active was 0. With `C[C@H]1CCC2(NC1)O[C@H]1C[C@H]3[C@@H]4CC[C@H]5C[C@@H](O[C@@H]6O[C@H](CO)[C@H](O[C@@H]7O[C@H](CO)[C@@H](O)[C@H](O[C@@H]8OC[C@@H](O)[C@H](O)[C@H]8O)[C@H]7O[C@@H]7O[C@H](CO)[C@@H](O)[C@H](O)[C@H]7O)[C@H](O)[C@H]6O)CC[C@]5(C)[C@H]4CC[C@]3(C)[C@H]1[C@@H]2C` (stereo partly specified) [Tomatine], the phenotypically active was 0.

`CN1[C@@H]2C[C@@H](OC(=O)[C@H](CO)c3ccccc3)C[C@H]1[C@@H]1O[C@@H]12` [Scopolamine hydrobromide]: the phenotypically active was 0.
